Assay [1] in a line: qHTS assay to identify small molecule antagonists of the androgen receptor (AR) signaling pathway using the MDA cell line in the presence of 0.5 nM R1881 - cell viability counter screen (AID 1259242). Note: nearly all actives have a fitted effect of over 45% in size. An outline of the steps: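 qHTS format. MDA-kb2 (MMTV-luc, AR/GR responsive) + cpd + 0.5 nM R1881 final, 16 hr 37C/0% CO2 → CellTiter-Fluor 30 min → fluorescence intensity.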
The target of assay [2] is Androgen receptor (Homo sapiens) (UniProt P10275). The experiment in a line: qHTS assay to identify small molecule antagonists of the androgen receptor (AR) signaling pathway using the MDA cell line in the presence of 0.5 nM R1881 (AID 1259243). Note: nearly all actives have a fitted effect of over 50% in size. The essentials: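 Antagonist mode quantitative HTS in MDA-kb2 MMTV-luciferase cells, agonist R1881 at 0.5 nM final, 16 hr exposure at 37C and 0% CO2, luminescent detection.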
Background: Quantitative high-throughput screening tests each substance at several concentrations.

Assay [3] can be described thus: qHTS assay to identify small molecule HDAC inhibitors (AID 1259364).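 Note: wild-type HCT-116 cells with endogenous class I/II HDAC activity; top concentration of the series differs between compounds; nearly all actives have a fitted effect of over 45% in size.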 An outline of the steps:
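Quantitative high-throughput format: overnight-seeded HCT-116 cells got compounds for 2 hr at 37C; HDAC-Glo I/II reagent added, 30 min RT, luminescence measured.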

A short description of assay [4]: qHTS assay to identify small molecule HDAC inhibitors - cell viability counter screen (AID 1259365). Note: series mostly up to about 92 µM; nearly all actives have a fitted effect of over 50% in size. An outline of the steps: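 Cytotoxicity was gauged in wild-type HCT-116 cells after a brief 2hr treatment with DMSO-dissolved compounds at 37C and 5% CO2, using CellTiter-Glo luminescence developed for 30min at room temperature.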
A short description of assay [5]: qHTS assay to identify small molecule agonists of the sonic hedgehog signaling (Shh) pathway - cell viability counter screen (AID 1259366). Note: nearly all actives have a fitted effect of over 50% in size. Note: potency is the fitted concentration of half-maximal effect. An outline of the steps: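 Stable Gli1-Luc NIH/3T3 clone, 2,000 cells/well. Compound exposure 24hr at 37C. Read-out: CellTiter-Fluor fluorescence.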
A short description of assay [6]: qHTS assay to identify small molecule antagonists of the sonic hedgehog signaling (Shh) pathway - cell viability counter screen (AID 1259367). Note: nearly all actives have a fitted effect of over 55% in size. The essentials: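 Conditioned medium drove Shh signaling in 3T3 Gli1-Luc cells exposed to compounds at 37C and 5% CO2. Viability was determined from CellTiter-Fluor fluorescence, with reagent incubated 1 hr after 23 hr of treatment.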

The nature of assay [7]: qHTS assay to identify small molecule agonists of the sonic hedgehog signaling (Shh) pathway (AID 1259368; calls by dose curve;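 note: NIH/3T3-derived 3T3Gli1-Luc cells carrying a stable Gli1-driven firefly luciferase reporter; series mostly up to about 92 µM; nearly all actives have a fitted effect of over 15% in size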). The essentials: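 Quantitative high-throughput format using a Gli1-driven firefly luciferase reporter line derived from NIH/3T3 cells. After a 24 hr compound treatment at 37 C and 5% CO2, luminescence reported Gli1 response element activity.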
The nature of assay [8]: qHTS assay to identify small molecule antagonists of the sonic hedgehog signaling (Shh) pathway (AID 1259369; calls by dose curve; note: nearly all actives have a fitted effect of over 45% in size; note: potency is the fitted concentration of half-maximal effect). The essentials: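 Stable Gli1-Luc reporter NIH/3T3 clone; quantitative HTS in stimulated mode with conditioned medium. Luminescence measured after 24hr compound treatment at 37 C.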
Assay [9] has as its target Estrogen receptor beta (Homo sapiens) (UniProt Q92731). In words: qHTS assay to identify small molecule agonists of the estrogen receptor beta (ER-beta) signaling pathway (AID 1259377; active = well fitted activation curve with a large enough effect in the signal ratio in the repeat runs, not every such curve was filed as active; the % refers to the signal ratio). The essentials:
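Measured by fluorescence intensity from a B/G FRET beta-lactamase substrate (2 h, room temperature) in ER-beta-UAS-bla HEK293T cells treated with DMSO-dissolved compounds for 16 hr at 37C and 5% CO2.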

Assay [10] has the same target. In words: qHTS assay to identify small molecule antagonists of the estrogen receptor beta (ER-beta) signaling pathway (AID 1259378; active = well fitted inhibition curve with a large enough effect in the signal ratio in the repeat runs, not every such curve was filed as active; the % refers to the signal ratio; note: potency is the fitted concentration of half-maximal effect). The essentials: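 ER-beta-UAS-bla HEK293T (GripTite) cells in 2% charcoal-stripped FBS medium were preincubated 6 hr at 37C, dosed with compound, then stimulated with 1 nM E2 (final) for 16 hr; beta-lactamase reporter read by B/G FRET fluorescence after 2 hr substrate loading.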

Assay [11] is described as follows: qHTS assay to identify small molecule agonists of the androgen receptor (AR) signaling pathway in the presence of an antagonist - cell viability counter screen (AID 1259379).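 Note: MDA-kb2 human breast cancer cells carrying an MMTV luciferase reporter; series mostly up to about 92 µM; nearly all actives have a fitted effect of over 25% in size.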 The essentials: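 Nilutamide-containing (3.0uM final) MDA-kb2 cultures, 3,000 cells/well, were treated with compounds across 15 concentrations. After 16 hr at 37C with no CO2, cell viability was determined by CellTiter-Fluor fluorescence in the luciferase assay wells.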

Assay [12] has as its target Androgen receptor (Homo sapiens) (UniProt P10275). The experiment in a line: qHTS assay to identify small molecule agonists of the androgen receptor (AR) signaling pathway in the presence of an antagonist (AID 1259381; calls by dose curve; note: nearly all actives have a fitted effect of over 15% in size). An outline of the steps: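 Reporter-gene luminescence from MDA-kb2 cells exposed 16hr at 37C (0% CO2) to 15-point compound titrations with 3.0uM final nilutamide as AR antagonist.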

The nature of assay [13]: qHTS assay to identify small molecule antagonists of the estrogen receptor beta (ER-beta) signaling pathway - cell viability counter screen (AID 1259382). Note: series mostly up to about 92 µM; nearly all actives have a fitted effect of over 55% in size. An outline of the steps: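 Viability is scored by CellTiter-Glo luminescence (30 min, room temperature) in ER-beta-UAS-bla HEK293T wells already read for reporter fluorescence. Compound exposure lasts 16 hr at 37C alongside 1nM 17-beta-estradiol in charcoal-stripped serum medium.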

The target in assay [14] is Estrogen receptor (Homo sapiens) (UniProt P03372). The experiment in a line: qHTS assay to identify small molecule agonists of the estrogen receptor alpha (ER-alpha) signaling pathway in the presence of an antagonist (AID 1259383; calls by dose curve; note: top concentration of the series differs between compounds; nearly all actives have a fitted effect of over 15% in size). The essentials:
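Readout was ERE-driven luciferase luminescence in VM7Luc4E2 cells, which express full-length ER-alpha endogenously. Compounds were tested at 15 concentrations for 22hr alongside 10.0nM ICI-182,780 (final concentration).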

The nature of assay [15]: qHTS assay to identify small molecule agonists or antagonists of the thyroid stimulating hormone receptor (TSHR) signaling pathway - wild type cell line counter screen (AID 1259384; calls by dose curve). The essentials:
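Wild-type HEK293 cells were plated 18 h at 37 C/5% CO2, pin-dosed with compound plus Ro20-1724 medium, held 30 min at room temperature, then given cAMP-d2 and anti-cAMP-cryptate; fluorescence was read after 1 h. Fifteen concentrations, triplicate.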

Assay [16] deals with Thyrotropin receptor (Homo sapiens) (UniProt P16473). The experiment in a line: qHTS assay to identify small molecule antagonists of the thyroid stimulating hormone receptor (TSHR) signaling pathway (AID 1259385; calls by dose curve; note: nearly all actives have a fitted effect of over 20% in size). An outline of the steps:
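TSHR-HEK293 cells were plated and held 18 h at 37C/5% CO2, then given compound plus Ro20-1724 and stimulated with TSH at 1.5 ng/mL final. After 30 min at room temperature, cAMP was detected with cAMP-d2/anti-cAMP-cryptate (1 h) by fluorescence.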

Assay [17] can be described thus: qHTS assay to identify small molecule agonists of the estrogen receptor alpha (ER-alpha) signaling pathway in the presence of an antagonist - cell viability counter screen (AID 1259386).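 Note: cells exposed to compounds for 22 h at 37 °C before the viability read; nearly all actives have a fitted effect of over 30% in size.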 Note: potency is the fitted concentration of half-maximal effect. The essentials: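 In this counter screen, compound effects on VM7Luc4E2 viability were tested in the presence of the antagonist ICI-182,780 at 10.0nM final. Compounds were dosed at 15 concentrations, exposure lasted 22hr, and the CellTiter-Fluor signal was read.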

The target of assay [18] is Estrogen receptor (Homo sapiens) (UniProt P03372). In words: qHTS assay to identify small molecule antagonists of the estrogen receptor alpha (ER-alpha) signaling pathway using the BG1 cell line in the presence of 0.1 nM 17-beta-estradiol (AID 1259244). Note: nearly all actives have a fitted effect of over 50% in size. The essentials: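 Reporter is a stably transfected luciferase under four estrogen responsive elements in VM7Luc4E2 cells expressing native full-length ER-alpha; inhibition of 0.1 nM (final) 17beta-estradiol-driven signal over 22 h is read by luminescence.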

The nature of assay [19]: qHTS assay to identify small molecule agonists of the estrogen receptor beta (ER-beta) signaling pathway - cell viability counter screen (AID 1259380). Note: nearly all actives have a fitted effect of over 30% in size. The essentials:
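Steps: plate ER-beta-UAS-bla HEK293T cells, rest 6 hr; add compounds in DMSO; incubate 16 hr at 37C, 5% CO2; add FRET substrate 2 hr; add CellTiter-Glo, wait 30 min at room temperature; read luminescence.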

Assay [20] in a line: qHTS assay to identify small molecule phospholipidosis (PLD) inducers (AID 1259344; active = well fitted curve in the direction sought with a large enough effect; an effect the other way counts as inactive or inconclusive). The essentials: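 After 4 h attachment on collagen I, HepG2 cells were dosed with compound alongside LipidTOX Red, kept 24 h at 37 C, fixed, and imaged for lamellar phospholipid pits.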

Values without a mark were called inactive. Inconclusive results are not listed. The source made the active and inactive calls. Unless noted, calls come from the whole dose curve; as a rule, active = well fitted curve in the direction sought with a large enough effect in the repeat runs; inconclusive = weak or mixed curves; inactive = no such curve, though single readings can be large; an effect the other way counts as inactive or inconclusive.

Chain of Estrogen receptor (Homo sapiens) (P03372 whole entry, looked up): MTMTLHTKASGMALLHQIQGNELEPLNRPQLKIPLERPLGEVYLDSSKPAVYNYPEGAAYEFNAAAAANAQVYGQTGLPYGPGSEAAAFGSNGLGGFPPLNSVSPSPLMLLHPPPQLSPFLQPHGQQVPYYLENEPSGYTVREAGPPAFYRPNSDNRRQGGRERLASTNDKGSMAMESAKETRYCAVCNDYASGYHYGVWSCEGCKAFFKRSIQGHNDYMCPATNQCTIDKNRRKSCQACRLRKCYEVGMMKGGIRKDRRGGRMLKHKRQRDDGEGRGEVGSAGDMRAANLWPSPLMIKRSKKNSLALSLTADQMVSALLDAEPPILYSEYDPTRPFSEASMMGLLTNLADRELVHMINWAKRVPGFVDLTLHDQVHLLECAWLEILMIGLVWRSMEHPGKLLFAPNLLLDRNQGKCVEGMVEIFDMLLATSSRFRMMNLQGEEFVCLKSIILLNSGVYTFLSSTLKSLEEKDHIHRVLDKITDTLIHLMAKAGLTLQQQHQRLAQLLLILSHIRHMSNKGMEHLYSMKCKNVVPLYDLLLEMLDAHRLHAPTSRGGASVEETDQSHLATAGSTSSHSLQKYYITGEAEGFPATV
Chain of Estrogen receptor beta (Homo sapiens) (Q92731 whole entry, looked up): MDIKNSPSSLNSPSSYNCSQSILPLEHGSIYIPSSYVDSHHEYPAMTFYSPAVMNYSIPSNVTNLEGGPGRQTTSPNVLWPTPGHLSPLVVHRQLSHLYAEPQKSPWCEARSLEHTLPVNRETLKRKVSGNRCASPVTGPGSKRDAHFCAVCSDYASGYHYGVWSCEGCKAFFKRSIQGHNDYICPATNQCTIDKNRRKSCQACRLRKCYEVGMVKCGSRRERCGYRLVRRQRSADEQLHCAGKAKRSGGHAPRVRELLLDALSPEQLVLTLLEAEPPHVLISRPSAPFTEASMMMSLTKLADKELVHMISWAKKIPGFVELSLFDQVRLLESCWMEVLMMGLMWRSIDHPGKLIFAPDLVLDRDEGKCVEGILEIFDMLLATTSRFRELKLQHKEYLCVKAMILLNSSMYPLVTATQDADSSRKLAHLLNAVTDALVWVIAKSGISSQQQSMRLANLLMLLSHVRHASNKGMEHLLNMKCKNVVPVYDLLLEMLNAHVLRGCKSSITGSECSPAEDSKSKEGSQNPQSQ
Chain of Androgen receptor (Homo sapiens) (P10275 whole entry, looked up): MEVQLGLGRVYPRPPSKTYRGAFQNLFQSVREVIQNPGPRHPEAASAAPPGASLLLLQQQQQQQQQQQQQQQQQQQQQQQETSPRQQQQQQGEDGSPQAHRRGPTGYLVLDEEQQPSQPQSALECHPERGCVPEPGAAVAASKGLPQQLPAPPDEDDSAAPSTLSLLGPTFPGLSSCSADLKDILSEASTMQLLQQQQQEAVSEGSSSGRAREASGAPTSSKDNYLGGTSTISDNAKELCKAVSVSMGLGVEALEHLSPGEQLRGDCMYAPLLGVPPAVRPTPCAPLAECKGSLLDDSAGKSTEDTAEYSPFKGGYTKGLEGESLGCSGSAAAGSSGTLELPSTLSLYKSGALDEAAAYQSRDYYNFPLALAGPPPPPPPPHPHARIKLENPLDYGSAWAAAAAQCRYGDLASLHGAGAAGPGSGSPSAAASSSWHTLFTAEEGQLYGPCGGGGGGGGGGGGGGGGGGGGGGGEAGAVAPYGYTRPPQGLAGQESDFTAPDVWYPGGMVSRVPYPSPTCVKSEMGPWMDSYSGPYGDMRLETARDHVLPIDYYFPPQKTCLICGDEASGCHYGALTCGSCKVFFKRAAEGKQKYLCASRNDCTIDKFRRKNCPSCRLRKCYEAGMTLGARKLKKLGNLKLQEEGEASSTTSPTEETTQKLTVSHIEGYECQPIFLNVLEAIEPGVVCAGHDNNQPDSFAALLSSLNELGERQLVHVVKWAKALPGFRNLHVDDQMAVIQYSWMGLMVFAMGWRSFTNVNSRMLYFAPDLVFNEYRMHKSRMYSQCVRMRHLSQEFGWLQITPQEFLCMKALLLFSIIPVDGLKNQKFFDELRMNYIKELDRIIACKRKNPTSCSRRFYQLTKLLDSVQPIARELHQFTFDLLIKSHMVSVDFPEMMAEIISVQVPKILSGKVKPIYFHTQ
Chain of Thyrotropin receptor (Homo sapiens) (P16473 whole entry, looked up): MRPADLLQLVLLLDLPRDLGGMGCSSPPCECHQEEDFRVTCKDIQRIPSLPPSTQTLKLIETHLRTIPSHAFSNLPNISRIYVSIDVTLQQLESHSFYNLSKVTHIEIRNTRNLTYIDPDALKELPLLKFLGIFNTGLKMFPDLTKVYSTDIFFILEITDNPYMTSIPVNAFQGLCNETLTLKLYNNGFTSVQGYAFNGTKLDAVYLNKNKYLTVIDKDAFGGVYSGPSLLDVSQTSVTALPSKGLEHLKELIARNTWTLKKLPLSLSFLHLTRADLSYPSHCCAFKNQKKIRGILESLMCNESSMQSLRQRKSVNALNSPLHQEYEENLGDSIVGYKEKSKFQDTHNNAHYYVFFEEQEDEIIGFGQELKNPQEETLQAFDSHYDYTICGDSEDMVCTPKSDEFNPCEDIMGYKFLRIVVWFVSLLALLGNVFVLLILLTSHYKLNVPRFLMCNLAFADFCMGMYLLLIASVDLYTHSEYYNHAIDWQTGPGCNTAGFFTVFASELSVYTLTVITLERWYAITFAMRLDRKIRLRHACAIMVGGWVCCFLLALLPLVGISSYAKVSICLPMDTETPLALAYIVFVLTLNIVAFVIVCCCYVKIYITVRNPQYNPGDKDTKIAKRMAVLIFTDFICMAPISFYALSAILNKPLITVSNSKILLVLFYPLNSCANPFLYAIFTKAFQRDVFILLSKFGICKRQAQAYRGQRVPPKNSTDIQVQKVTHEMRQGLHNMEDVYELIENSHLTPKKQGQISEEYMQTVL

Consider `CC1COC2(c3ccccc3Cl)c3cc(Cl)ccc3NC(=O)CN12` (stereo unspecified), for which the outcome in [1], in assay [4], in assay [7] and in assay [9] was inactive. For the same molecule, the Potency result in assay [2], in assay [3], in assay [5], in assay [6], in assay [11] and in assay [12] was “inactive” throughout. For the same molecule, the Potency entry in [13], in [14], in assay [15], in assay [16] and in [17] was “inactive” each time. Further, the Potency in [8] is 29.8 µM (active); in [10] it was 26.6 µM (active).

With `COP(N)(=S)Oc1ccccc1C(=O)OC(C)C` (stereo unspecified), the outcome in [1], in assay [4] and in [7] was inactive. The Potency result in assay [2], in assay [18], in assay [3], in [5], in [6] and in assay [8] was “inactive” in each case. In addition, the Potency result in assay [11], in [19], in assay [12], in [13], in assay [14] and in assay [15] was “inactive” throughout. In addition, the Potency entry in [16] and in assay [17] was “inactive” in each case.

On to `CCCCOP(=O)(O)OCCCC`, for which the outcome in [1], in assay [4] and in assay [7] was inactive. Also, the Potency result in [2], in assay [18], in [3], in assay [5], in [8] and in assay [10] was “inactive” throughout. Moreover, the Potency result in assay [11], in [19], in assay [12], in [13], in [14] and in assay [15] was “inactive” throughout. Further, the Potency entry in [16] is “inactive”.

Turning to `CCOP(=O)(OCC)OP(=O)(OCC)OCC`, the result in assay [1], in assay [4] and in [7] was inactive. Also, the Potency result in [2], in assay [3], in assay [5], in assay [6], in [8] and in assay [10] was “inactive” throughout. Further, the Potency result in assay [11], in assay [19], in [12], in [13], in assay [15] and in assay [16] was “inactive” throughout. For the same molecule, in assay [17], the Potency entry is “inactive”.

In the case of `CCOC(=O)C1(c2ccccc2)CCN(CCc2ccc(N)cc2)CC1`, the outcome in assay [1], in assay [4], in assay [7] and in assay [9] was inactive. The Potency result in assay [2], in assay [18], in assay [3], in assay [5], in assay [6] and in [8] was “inactive” in each case. Besides, the Potency entry in assay [10], in assay [11], in assay [12], in assay [13], in assay [14] and in [15] was “inactive” each time. Also, in assay [16], the Potency result is “inactive”.

With `CCCCOC(=O)c1ccccc1C(=O)O`, the outcome in assay [1], in [4], in [7] and in assay [9] was inactive. Moreover, the Potency entry in assay [2], in assay [3], in assay [5], in assay [6], in assay [8] and in assay [10] was “inactive” in each case. Besides, the Potency result in assay [11], in assay [12], in assay [13], in [15], in assay [16] and in assay [17] was “inactive” throughout.

For `CC(C)(C)NCC(O)c1cc(Cl)c(N)c(Cl)c1` (stereo unspecified), the result in assay [1], in assay [20], in assay [4], in assay [7] and in [9] was inactive. In addition, the Potency entry in [2], in assay [8], in assay [10], in [11], in assay [19] and in [12] was “inactive” in each case. Besides, the Potency entry in assay [13] and in [16] was “inactive” in each case. For the same molecule, the Potency in assay [5] was 11.9 µM (active); in assay [17] it was 21.1 µM (active).

`CCOC(=O)C(c1c(O)c2ccccc2oc1=O)c1c(O)c2ccccc2oc1=O`: the outcome in assay [1], in assay [4], in assay [7] and in [9] was inactive. The Potency entry in assay [2], in assay [18], in [3], in [11], in assay [12] and in assay [14] was “inactive” throughout. Further, the Potency result in [15] and in [17] was “inactive” each time.

The values are drawn from PubChem BioAssay (Tox21).
